Assay outcomes as filed in PubChem.
This is a sample that favours compounds with a hit; in the whole collection about 4.2% have one here.
esBAF inh: inhibitors of esBAF chromatin remodeling in mouse ES cells; Bmi1-luciferase knock-in reporter, 24 h; 100% = twice the neutral-well signal; reporter increase, % at 12.5 µM; 350,000 tested, 2% active; AID 602393; in the data active = activation above about 40%; inconclusive = no clear call, values can overlap the other calls;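 also: 0% = median of the plate's neutral control wells and 100% = double that signal; a rise in the Bmi1 reporter signal indicates esBAF inhibition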
AHR act: activators of human aryl hydrocarbon receptor. AHR-responsive luciferase reporter cells, luminescence. activation, % at 5 µM. 320,000 tested, 2.5% active. AID 2796; in the data active = activation above about 47%;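 also: 0% = vehicle wells and 100% = reference agonist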
FXN GAA850 act: increases GAA850 frataxin promoter reporter activity; HEK293 lucGAA850 FXN promoter luciferase reporter, 24 h; percent of 10 µM SAHA response; activation, % at 6 µM; 360,000 tested, 0.56% active; AID 540364;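 active = activation above the average of all compounds screened plus 3 SD, cutoff fixed separately per campaign, cut at about 7.5% in these data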;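 also: 0% = DMSO wells and 100% = 10 µM SAHA wells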
MITF TRPM1 HTS: increases MITF-driven TRPM1 promoter luciferase signal; AID 588334; SK-MEL-5 TRPM1-promoter luciferase, 24 h; % of positive control, neutral wells = 0; activation, % at 12.5 µM; 300,000 tested, 0.75% active;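 active = mean activation of at least 80% with every replicate also reaching 80%; inconclusive = mean reaches 80% but some replicate falls short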;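 also: 0% = neutral control wells and 100% = parthenolide positive control wells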
Wnt bcat act: activators of Wnt/beta-catenin signaling | activation, % at 9.35 µM | Wnt/beta-catenin reporter cell assay, activator, plate reader | 300,000 tested, 1.2% active; in the data active = activation above about 30%, passing the limit was not always enough; inconclusive = no clear call, values can overlap the other calls;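 also: 0% = neutral control wells and 100% = positive control wells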
AHR act confirm: confirmation of human aryl hydrocarbon receptor activators. 2,300 tested, 87% active. shares compounds with AHR act. human cells, AHR-responsive luciferase reporter, luminescence. activation, % at 9 µM; in the data active = activation above about 49%;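 also: HepG2 hepatoma cells carrying a DRE-driven firefly luciferase reporter; 0% = vehicle wells and 100% = reference agonist wells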
PXR counter: activates human PXR in AHR activator counter-screen | shares compounds with AHR act | cell-based PXR reporter, luciferase luminescence | activation, % at 11.6 µM | 2,300 tested, 88% active | AID 434939; in the data active = activation above about 11%;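 also: human hepatoma DPX-2 cells expressing full-length human PXR; 0% = DMSO and 100% = reference agonist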
Target sequence (O75469 whole entry, looked up): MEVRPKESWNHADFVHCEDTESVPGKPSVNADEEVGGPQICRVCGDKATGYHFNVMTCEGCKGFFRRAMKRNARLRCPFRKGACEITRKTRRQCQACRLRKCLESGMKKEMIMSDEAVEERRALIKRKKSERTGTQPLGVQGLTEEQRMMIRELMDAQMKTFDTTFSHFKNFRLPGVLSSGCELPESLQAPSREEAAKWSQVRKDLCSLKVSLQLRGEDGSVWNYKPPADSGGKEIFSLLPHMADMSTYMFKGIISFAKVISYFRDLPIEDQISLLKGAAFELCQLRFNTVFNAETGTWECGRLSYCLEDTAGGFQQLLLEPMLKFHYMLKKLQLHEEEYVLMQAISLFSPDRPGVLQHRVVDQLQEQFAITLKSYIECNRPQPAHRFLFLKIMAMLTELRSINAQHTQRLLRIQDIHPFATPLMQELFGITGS
* = called active by the depositor; ? = inconclusive; / = no result shown.

SMILES	esBAF inh	AHR act	FXN GAA850 act	MITF TRPM1 HTS	Wnt bcat act	AHR act confirm	PXR counter
Cc1nc2cncc(Br)c2n1C	-3	81*	4	-5	0	46	24*
COc1ccccc1C(=O)NCC(=O)Nc1ccc2c(c1)OCO2	12	/	0	7	0	/	/
COc1cc(N)ccc1NC(=O)c1cc2ccccc2o1	8	107*	1	/	24	141*	12*
Cc1nc(-c2nc(-c3c(C(=O)NNC(=O)c4ccc(Cl)cc4)noc3C)cs2)cs1	-8	0	1	-17	0	/	/
Cc1ccccc1C(=O)O/N=C(\N)c1ccccc1	41	79*	-2	-12	27	95*	8
N#Cc1c(-c2ccccc2)cc(-c2ccccc2)[nH]c1=O	-7	2	1	-1	1	/	/
O=C(Nc1ccc(Cl)cn1)c1cc2ccccc2o1	/	110*	2	16	/	72*	8
COc1ccc(/C=C2\SC(=N)N(c3nccs3)C2=O)cc1OC	/	85*	4	4	-2	53*	17*
COc1ccc(Cl)cc1NC(=O)c1cccnc1	-2	88*	1	0	1	107*	11*
C[C@@H]1CN([C@@H](C)CO)C(=O)c2cc(NC(=O)CCN3CCOCC3)ccc2O[C@H]1CN(C)Cc1ccncc1	-3	/	/	/	/	/	/
C[C@H]1CN([C@@H](C)CO)C(=O)c2cc(NS(=O)(=O)c3ccccc3)ccc2O[C@@H]1CN(C)S(=O)(=O)c1cn(C)cn1	6	/	/	/	/	/	/
O=c1cc(-c2ccc3c(c2)OCO3)oc2ccccc12	28	104*	5	55	21	142*	79*
Cc1ccc(NC(=O)c2oc3ccccc3c2NC(=O)C2CC2)cc1	3	122*	1	9	0	65*	32*
Cc1cccc(NC(=O)/C=C/c2ccc([N+](=O)[O-])s2)c1	/	29	-12	-95	/	/	/
CN1C(=O)c2cc(NC(=O)Cc3ccccc3)ccc2OC[C@H]2O[C@@H](CC(=O)O)CC[C@H]21	0	/	/	/	/	/	/
CC(=O)Nc1sc(-c2ccc(Cl)cc2)nc1-c1ccccc1	-1	92*	2	14	3	-4	16*
O=C(NC(=S)Nc1ccccc1O)c1ccccc1Cl	/	89*	3	31	-4	128*	21*
COc1ccccc1C(=O)Nc1ccc2c(c1)CN(Cc1cnc(C)s1)CC2	/	113*	4	12	2	56*	13*
CSc1nsc(N/N=C/c2ccc3c(c2)OCO3)c1C#N	/	117*	4	92*	22	81*	27*
COC(=O)NN=C1CCC(c2ccccc2)CC1 (stereo unspecified)	-8	/	1	-7	0	/	/
CC(C)NC(=O)Nc1ccc2c(c1)CC(=O)N([C@@H](C)CO)C[C@H](C)[C@@H](CN(C)C)O2	0	/	/	/	/	/	/
C=CCNC(=S)N/N=C(\C)c1ccc(-n2ccnc2)cc1	/	89*	2	8	-1	106*	19*
N#CCC1c2ccccc2CCN1C(=O)Nc1ccc(C(F)(F)F)cc1 (stereo unspecified)	-9	103*	1	-3	/	100*	181*
CNC(=S)Nc1cccc(-c2cnc3ccccc3n2)c1	11	118*	1	-1	22	100*	19*
COc1cc(/C=C/c2noc(-c3ccccc3O)n2)cc(OC)c1OC	/	7	1	?	20	/	/
C[C@@H]1CN([C@@H](C)CO)C(=O)c2cccc(NS(=O)(=O)c3cn(C)cn3)c2O[C@@H]1CN(C)C(=O)NC1CCCCC1	-1	/	/	/	/	/	/
Cc1cc(C)cc(N2Cc3ccccc3C2)c1	0	6	0	6	-2	/	/
CCOc1ccc2oc(C(=O)Nc3nccs3)c(C)c2c1	6	107*	5	30	69*	162*	23*
